# Assay results taken from PubChem BioAssay (NCATS).
# Several values for one entry are separate records, joined by “and”; a condition that tells them apart may be missing. Equal entries are not always repeated. Unmarked numbers belong to inactive results. Records with an inconclusive call do not appear. A call without a number means that no potency is given here. For some of these results: Potency and affinity values are given separately. Activity calls are given as the source filed them. For most assays here, calls come from the whole dose curve; as a rule, active = well fitted curve in the direction sought with a large enough effect; inconclusive = small, poorly fitted or top-dose-only effect, or another doubt; inactive = no such curve, though single readings can be large; an effect the other way counts as inactive or inconclusive.
# Assays:
# [1] = Ebola virus entry assay, green channel fluorescence
# [2] = qHTS assay for small molecule agonists of the antioxidant response element (ARE) signaling pathway measured by Nrf2-dependant transcriptional activity - cell viability counter screen (AID 720653; active = well fitted curve in the direction sought with a large enough effect in the repeat runs; an effect the other way counts as inactive or inconclusive); conditions: ARE-bla HepG2 viability, CellTiter-Glo ATP luminescence, 16 h; max response: hits give low values
# Procedure, shortened: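 ARE-bla HepG2 cells treated with compounds for 16 h at 37C; this counter screen measures viability as intracellular ATP by CellTiter-Glo luminescence after 30 min at room temperature.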
# [3] = Ebola virus entry assay, ratio channel
# [4] = qHTS Assay for Identifying Gametocytocidal Compounds (AID 743244); note: potency is the fitted concentration of half-maximal effect;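 for max response: actives lower the fluorescent signal which means gametocytes are killed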; conditions: P. falciparum 3D7 stage III-V gametocytes, alamarBlue, 72 h; max response: hits give low values
# Procedure, shortened: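 Using 20,000 stage III–V 3D7 gametocytes per well, compounds were incubated 72 h under 37 °C/5% CO2. Viability was then assessed by 24 h alamarBlue reduction, measured fluorometrically at 525/598 nm.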
# [5] = qHTS for Activators of Parkin Expression: LOPAC Validation Assay (NLuc Reporter) (AID 720572); conditions: Parkin promoter NanoLuc reporter cells, luminescence, percent of positive control, DMSO as zero; series mostly up to 46.1 µM
# Procedure, shortened: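 Neuronal cells with a Parkin promoter-driven FLuc/NLuc coincidence reporter were treated 24 h at 37 C in 7-point dose response (LOPAC). NLuc luminescence read after FLuc; signals normalized to DMSO and positive control (100%).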
# [6] = qHTS for Activators of Parkin Expression: LOPAC Validation Assay (FLuc Reporter) (AID 720573); conditions: Cell line, PRKN promoter firefly luciferase reporter, vehicle wells = 0, positive control = 100%; series mostly up to 46.1 µM
# Procedure, shortened: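 FLuc signal from Parkin-promoter coincidence reporter neuronal cells, normalized to DMSO and positive control (100%). Cells (1,500/well) pre-incubated 24 h, then exposed to LOPAC compounds in 7-point dose response for 24 h at 37 C, 5% CO2.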
# [7] = molecular target: T1, Hexokinase-4 (Homo sapiens) + Glucokinase regulatory protein (Homo sapiens) (UniProt P35557+Q14397); assay: qHTS assay for inhibitors of recombinant human GCK-GKRP interaction: Diaphorase-coupled assay (AID 743205); conditions: G6PDH/diaphorase resorufin fluorescence; series mostly up to 57.5 µM
# Procedure, shortened: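 A kinetic fluorescence read (Ex 525/Em 590 nm, every minute for 30 minutes) tracked resorufin from a G6PDH-diaphorase coupled GCK reaction. It contained 10 nM GST-GCK, 10 nM FLAG-GKRP, 5 mM glucose, 0.4 mM ATP in Hepes pH 7.6. Normalized to with/without-enzyme DMSO controls.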
# [8] = molecular target: T1, Hexokinase-4 (Homo sapiens) + Glucokinase regulatory protein (Homo sapiens); assay: qHTS assay for inhibitors of recombinant human GCK-GKRP interaction: ADP-Glo assay (AID 743206); conditions: ADP-Glo luminescence, 60 min, 0% = vehicle-only wells with enzyme present; series mostly up to 76.9 µM
# Procedure, shortened: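 GST-GCK and FLAG-GKRP (15 nM each in the dispensed mix, with 2 uM S6P) react with 0.4 mM ATP and 5 mM glucose (final) in Hepes pH 7.6 for 60 min at room temperature. ADP is measured by ADP-Glo luminescence.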
# [9] = molecular target: T1, Hexokinase-4 (Homo sapiens) + Glucokinase regulatory protein (Homo sapiens); assay: qHTS assay for inhibitors of recombinant human GCK-GKRP interaction: HTRF assay (AID 743207); conditions: recombinant GCK-GKRP HTRF binding, 60 min; series mostly up to 57.5 µM
# Procedure, shortened: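 After 60 min equilibration at room temperature with anti-FLAG XL665 and anti-GST antibodies, FRET ratio (665/615 nm, excitation 320 nm) was read. Proteins: GST-GCK and FLAG-GKRP, each 5 nM, plus 2 uM S6P, pH 7.1 buffer; GCK-free wells define minimum signal.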
# [10] = qHTS assay for small molecule agonists of the antioxidant response element (ARE) signaling pathway measured by Nrf2-dependant transcriptional activity (AID 720636; active = well fitted curve in the direction sought with a large enough effect in the repeat runs; an effect the other way counts as inactive or inconclusive;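 note: HepG2 cells with an ARE-driven luciferase reporter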); conditions: ARE-luc HepG2, Nrf2 luciferase reporter, 16 h; series mostly up to 92.4 µM
# Procedure, shortened: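 First, ARE-luc HepG2 cells attached for 6 hr at 37 C in 1% dialyzed FBS medium. Next, compound or DMSO was added and incubated 16 hr. Finally, ONE-Glo reagent was added and luminescence measured after 30 min.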
# [11] = qHTS assay for small molecule antagonists of the retinoid-related orphan receptor gamma (ROR-gamma) signaling pathway - cell viability counter screen (AID 720652; active = well fitted curve in the direction sought with a large enough effect in the repeat runs; an effect the other way counts as inactive or inconclusive;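 note: CHO reporter cells with doxycycline-induced ROR-gamma expression; compound exposure lasted 16 hr before ATP read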); conditions: RORgamma reporter cell line viability counter screen; series mostly up to 92.2 µM
# Procedure, shortened: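 Counter screen in CHO cells carrying TET-inducible ROR-gamma and an ROR response element-luciferase reporter; cells plated 5 hr, compound pinned, doxycycline added, then 16 hr at 37 C. Viability read as intracellular ATP by CellTiter-Glo luminescence.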
# [12] = qHTS assay for cell viability of HEK293 cells (AID 743288); conditions: ATP luminescence (CellTiter-Glo), 18 h; max response: hits give low values; note: nearly all actives have a fitted effect of over 50% in size
# Procedure, shortened: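 Total intracellular ATP, measured with a luciferase-coupled reagent, indicates the number of viable HEK293 cells. Exposure to test chemicals lasts 18 h at 37 C in 1,536-well format at 2,000 cells/well.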
# [13] = qHTS assay for cell viability of the p53RE-bla HCT-116 cell line (AID 743292); conditions: p53RE-bla HCT-116 viability, ATP luminescence, 16 h; series mostly up to 95 µM; note: nearly all actives have a fitted effect of over 55% in size
# Procedure, shortened: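 Quantitative high-throughput format: compounds in DMSO were pinned onto p53RE-bla HCT-116 cells (4,000/well) and incubated 16 h at 37 C. Total intracellular ATP, read by CellTiter-Glo luminescence, reflects viable cell number.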
# T1 sequence (P35557 whole entry, looked up): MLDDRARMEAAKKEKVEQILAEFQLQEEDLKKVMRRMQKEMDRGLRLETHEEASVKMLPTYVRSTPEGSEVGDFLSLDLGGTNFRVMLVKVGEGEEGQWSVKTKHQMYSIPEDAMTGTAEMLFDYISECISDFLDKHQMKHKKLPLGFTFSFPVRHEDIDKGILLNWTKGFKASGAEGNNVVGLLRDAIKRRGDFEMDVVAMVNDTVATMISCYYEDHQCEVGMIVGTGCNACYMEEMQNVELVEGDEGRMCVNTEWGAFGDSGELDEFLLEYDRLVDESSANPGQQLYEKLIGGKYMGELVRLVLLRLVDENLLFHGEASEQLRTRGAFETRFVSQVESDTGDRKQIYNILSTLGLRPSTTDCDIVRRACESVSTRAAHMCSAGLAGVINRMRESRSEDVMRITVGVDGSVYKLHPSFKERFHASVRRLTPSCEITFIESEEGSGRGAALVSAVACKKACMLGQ
# T1 sequence (Q14397 whole entry, looked up): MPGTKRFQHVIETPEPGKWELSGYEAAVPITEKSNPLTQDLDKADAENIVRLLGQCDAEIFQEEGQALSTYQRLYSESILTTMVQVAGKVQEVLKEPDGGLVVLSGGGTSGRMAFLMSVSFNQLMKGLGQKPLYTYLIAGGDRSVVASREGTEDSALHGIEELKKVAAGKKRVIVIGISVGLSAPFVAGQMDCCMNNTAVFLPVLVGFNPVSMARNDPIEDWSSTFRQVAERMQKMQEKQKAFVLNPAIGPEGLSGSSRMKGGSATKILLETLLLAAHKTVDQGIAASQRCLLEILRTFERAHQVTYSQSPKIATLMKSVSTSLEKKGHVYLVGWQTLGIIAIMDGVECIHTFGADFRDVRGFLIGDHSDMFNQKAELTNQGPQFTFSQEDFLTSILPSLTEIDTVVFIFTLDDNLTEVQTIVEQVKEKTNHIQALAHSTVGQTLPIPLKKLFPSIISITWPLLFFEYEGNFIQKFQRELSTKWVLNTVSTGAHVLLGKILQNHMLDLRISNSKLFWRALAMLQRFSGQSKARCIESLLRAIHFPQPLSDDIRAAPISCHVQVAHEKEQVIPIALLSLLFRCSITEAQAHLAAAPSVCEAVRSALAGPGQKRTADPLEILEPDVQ
smiles,measurement,setting,value
CN1Cc2cc(C(=O)N3CCC(C4CCNCC4)CC3)ccc2N[C@@H](CC(=O)O)C1=O,outcome,[1],inactive
Nc1cccc2c(N)cccc12,max response,[2],-13.9%
same,outcome,[3],inactive
CCCOC(=O)c1ccc(O)cc1,outcome,[1],inactive
CC1(C)CC/C(=C/c2ccc(Cl)cc2)C1(O)Cn1cncn1 (centres undefined),max response,[4],-5.52%
same,outcome,[3],inactive
same,outcome,[1],inactive
C[C@]12CCC3C(CC[C@H]4C[C@H](O)CC[C@]34C)C1CC[C@@H]2C(=O)CO (some centres undefined),outcome,[5],inactive
same,outcome,[6],inactive
same,outcome,[7],inactive
same,outcome,[8],inactive
same,outcome,[9],inactive
same,max response,[4],12.3%
S=C(SSC(=S)N1CCCCC1)N1CCCCC1,Potency,[4],0.148 µM (active)
same,outcome,[1],inactive
CC(Cc1ccc(O)cc1)NCC(O)c1cc(O)cc(O)c1 (centres undefined),outcome,[5],inactive
same,outcome,[6],inactive
same,outcome,[7],inactive
same,outcome,[8],inactive
same,outcome,[9],inactive
Cn1cnc(CCN)c1,outcome,[5],inactive
same,outcome,[6],inactive
same,outcome,[7],inactive
same,outcome,[8],inactive
same,outcome,[9],inactive
CS(=N)(=O)CC[C@H](N)C(=O)O (some centres undefined),outcome,[5],inactive
same,outcome,[6],inactive
same,outcome,[7],inactive
same,outcome,[8],inactive
same,outcome,[9],inactive
same,max response,[4],-10.6%
CC(C)Oc1cccnc1N(C)C1CCN(Cc2ccccc2)CC1,outcome,[5],inactive
same,outcome,[6],inactive
same,outcome,[7],inactive
same,outcome,[8],inactive
same,outcome,[9],inactive
same,max response,[4],-6.11%
CCOCCOC(C)=O,Potency,[10],inactive
same,Potency,[11],inactive
same,max response,[2],4.03%
same,max response,[4],4.31%
same,max response,[12],-0.828%
same,Potency,[13],inactive
same,outcome,[1],inactive
CN[C@@H]1C[C@@H](c2ccc(Cl)c(Cl)c2)c2ccccc21,outcome,[5],inactive
same,outcome,[6],inactive
same,outcome,[7],inactive
same,outcome,[8],inactive
same,outcome,[9],inactive
CNCCc1c[nH]c2ccc(O)cc12,outcome,[5],inactive
same,outcome,[6],inactive
same,outcome,[7],inactive
same,outcome,[8],inactive
same,outcome,[9],inactive
C=CCN1CC[C@]23CCCCC2[C@H]1Cc1ccc(O)cc13 (some centres undefined),outcome,[5],inactive
same,outcome,[6],inactive
same,outcome,[7],inactive
same,outcome,[8],inactive
same,outcome,[9],inactive
NC(CCP(=O)(O)O)C(=O)O (centres undefined),outcome,[5],inactive
same,outcome,[6],inactive
same,outcome,[7],inactive
same,outcome,[8],inactive
same,outcome,[9],inactive
same,max response,[4],12.6%
C1CCC(NC2CCCCC2)CC1,Potency,[10],inactive
same,Potency,[11],inactive
same,max response,[2],1.26% and -8.57% and 6.08%
same,max response,[4],18.7%
same,max response,[12],4.88% and 5.5% and 0.405%
same,Potency,[13],inactive
same,outcome,[1],inactive
COCCOCCO,Potency,[10],inactive
same,max response,[2],-0.036% and -2.85%
same,max response,[4],-9.77%
same,max response,[12],-8% and -15.7%
same,Potency,[13],inactive
same,outcome,[1],inactive
O=C(O)[C@@H]1CCN1,outcome,[5],inactive
same,outcome,[6],inactive
same,outcome,[7],inactive
same,outcome,[8],inactive
same,outcome,[9],inactive
same,max response,[4],23.1%
Cc1cc(O)ccc1Cl,Potency,[10],inactive
same,Potency,[11],inactive
same,max response,[2],3.07%
same,max response,[4],25.2%
same,max response,[12],-2.31%
same,Potency,[13],inactive
same,outcome,[1],inactive
CCC1(CCC(C)C)C(=O)NC(=O)NC1=O,max response,[4],2.89%
same,outcome,[1],inactive
CC(C)(C)NC[C@H](O)c1ccc(O)cc1Cl,max response,[4],2.84%
same,outcome,[1],inactive
Clc1cnc(Oc2ccc(Oc3ncc(Cl)cc3Cl)cc2)c(Cl)c1,outcome,[5],inactive
same,outcome,[6],inactive
same,Potency,[10],inactive
same,max response,[2],-6.15%
same,outcome,[7],inactive
same,outcome,[8],inactive
same,outcome,[9],inactive
same,max response,[12],-12.9%
same,Potency,[13],inactive
CC(=O)[C@H]1CCC2C3CC[C@H]4C[C@H](O)CC[C@]4(C)C3CC[C@@]21C (some centres undefined),outcome,[5],inactive
same,outcome,[6],inactive
same,outcome,[7],inactive
same,outcome,[8],inactive
same,outcome,[9],inactive
